Each structure is given as a SMILES string. Several values for one entry are separate records, joined by “and”; a condition that tells them apart may be missing. Equal values may be shown once. The whole screen tested about 330,000 compounds, of which about 2,800 (0.85%) were called active. This is one part of a sample in which actives are shown more often than they occur.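 How the source made its calls: active means mean inhibition across replicates of 60% or more, whatever share of single replicates reaches that level; inconclusive means some that reach 60%, reason not given; inactive means mean inhibition across replicates below 60%.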

This assay can be described thus: MITF transcriptional activity suppression – cell-based, SK-MEL-5, single point, luciferase, primary screen (AID 488899). To be noted: SK-MEL-5 TRPM1 promoter luciferase, 24 h; at 12.5 µM; hits give high values.
By inhibition is commonly meant the change of the read-out against control, counted positive when it falls. Consider `CC1=CC(=Cc2sc3ccccc3[n+]2C)C=C(C)O1`, for which the inhibition is 69.6% (active).

On to `O=C(c1ccccc1)C(O)(CN1CCCCC1)c1ccccc1` (stereo not given), for which the inhibition was 3.2% (inactive). Consider `C[C@]12CCC3C(CC[C@H]4C[C@@H](O)CC[C@]34C)C1CC[C@@H]2O` (stereo not given in full), for which the inhibition was 6.32% (inactive).

As to `C[C@]12CCC3C(CC[C@H]4C[C@@H](O)CC[C@]34C)C1C[C@@H](O)[C@H]2O` (stereo not given in full), the inhibition was 2.08% (inactive). For `Cc1ccc(P(=S)(c2ccc(C)o2)N2CCOCC2)o1`, the inhibition is -0.096% (inactive). Take `CC(=O)OC1C2(CC3N4C(=O)C5(CO)SSC4(CC31O)C(=O)N5C)OC(C)C(C)(C)C2=O` (stereo not given): the inhibition is 112% (active). In the case of `CC1CNCCN1c1ccc(Cl)cc1` (stereo not given) it was -17.8% (inactive); in that of `N#Cc1ccc(Cn2cc(C(=O)c3ccco3)c3ccccc32)cc1`, 12.8% (inactive).

As for `CCN1c2nc3c(C)cccn3c(=O)c2CC2(C(=O)N(C)C(=O)N(C)C2=O)C1C` (stereo not given), the inhibition is 0.643% (inactive). Take `c1ccc(CCN2CCC3(CC2)OCCO3)cc1`: the inhibition was 9.66% (inactive).

Take `O=C(O)CCn1cc(C=C2C(=O)NC(=S)NC2=O)c(-c2cccc(Br)c2)n1`: the inhibition was 4.06% (inactive). `C[C@]12CC[C@H](O)C[C@H]1CC[C@@H]1C2CC[C@]2(C)[C@@H](C3=CC(=O)OC3)[C@@H](O)C[C@]12O` (stereo not given in full): the inhibition was 80.6% (active). As for `COC1C(O)C(C)OC(OC2CCC3(C=O)C(CCC4C3CCC3(C)C(C5=CC(=O)OC5)CCC43O)C2)C1O` (stereo not given), the inhibition was 74.9% (active).

`CN(C)C(=O)Oc1cc(OC(=O)N(C)C)cc(C(O)CNC(C)(C)C)c1` (stereo not given): the inhibition is -3.47% (inactive) and -8.18% (inactive).

For the compound `COC(=O)C1=C(c2cccc(OCc3ccccc3)c2)C[C@@H]2CC[C@H]1N2C(=O)NCc1ccc(Br)cc1`, the inhibition is -1.21% (inactive).

Take `Fc1ccc(C2N3CCCN23)cc1` (stereo not given): the inhibition is 5.89% (inactive). As for `Cc1nn(Cc2ccccc2Cl)c(Cl)c1C(=O)OC(C(=O)NC(N)=O)C(C)C` (stereo not given), the inhibition was -9.08% (inactive). As for `Cn1c(O)c(C=Nc2ccc3c(c2)CCC3)c(=O)n(C)c1=O`, the inhibition was -24.2% (inactive).

Regarding `NCCc1c[nH]c2ccc(O)cc12`, the inhibition was 12.6% (inactive). `CC1CC=CCC12C(=O)NC(=S)NC2=O` (stereo not given): the inhibition is 6.98% (inactive). For the compound `COC(=O)C1=C(c2ccc(-c3ccccc3)c(F)c2)C[C@@H]2CC[C@H]1N2C(=O)NCc1ccc(F)cc1`, the inhibition was -8.41% (inactive). As to `CCC(C)(O)C(=O)OC1C(=O)OC2CC3C(C)=CC(=O)C(O)C3(C)C3C4(O)OCC23C1C(C)C4O` (stereo not given), the inhibition is 72.8% (active). On to `CC(C)c1c(CN(C)C(C)Cc2ccccc2)n(C)n(-c2ccccc2)c1=O` (stereo not given), for which the inhibition is 9.81% (inactive). With `CC1C(=O)OC2CCN3CC=C(COC(=O)C(C)(O)C1(C)O)C23` (stereo not given), the inhibition is -1.22% (inactive). For `CC12CN3CC(C)(CN(C1)C3c1cccs1)C2` (stereo not given), the inhibition is -13% (inactive). Consider `COC(=O)C1=C(c2ccc3ccccc3c2)C[C@@H]2CC[C@H]1N2C(=O)NCCO`, for which the inhibition was -9.09% (inactive). Regarding `OCC#CC[N+]1(CC#Cc2ccccc2)CCCC1`, the inhibition is 2.94% (inactive). Take `O=c1c2ccccc2nc(/C=C/c2ccc(F)cc2)n1-c1ccccc1O`: the inhibition was -2.83% (inactive).

Take `CCOc1ccc(-c2cc(C)[n+](CCN(CC)CC)c(-c3ccc(OCC)cc3)c2)cc1`: the inhibition was 69.6% (active). Regarding `Cc1cccc(NC(=O)N2CC3CC(C2)c2cccc(=O)n2C3)c1` (stereo not given), the inhibition is -3.6% (inactive). Take `CCCCCCCCCCCCn1ccc(=N)cc1`: the inhibition is 80.1% (active). Take `CN(C)C(=O)NC(O)C(Cl)(Cl)Cl` (stereo not given): the inhibition is 8.39% (inactive). For `CC1=C2C(=O)C3C(CC=C4CC(OC5OC(O)C(O)C(O)C5CO)CCC43C)C2CCC12OC1CC(C)CNC1C2C` (stereo not given), the inhibition was 0.655% (inactive). Take `Cc1cc2ccccn2c1C(C[N+](=O)[O-])c1c(F)cccc1Cl` (stereo not given): the inhibition was 7.17% (inactive). As to `CC(=O)N(C1=NCCCS1)c1ccccc1F`, the inhibition was 6.66% (inactive).

The values above are taken from PubChem BioAssay AID488899 (Broad Institute, 2010).
